Shown are actives, neighbours in structure and some others; about 19% of the full set was active somewhere.
IL1B secr inh – inhibitors of inflammasome signaling (IL-1 beta secretion). THP-1 LPS/ATP IL-1B secretion, AlphaLISA, 16 h; hits give low values. activity change, % at 57.5 µM. actives 4.7% (n = 360,000). AID 743279; in the data active means activity change below about -50%; inconclusive means mostly about -30% to -49%
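Secreted IL-1B measured by AlphaLISA bead assay after 16 h compound exposure of THP-1 cells; compounds (final up to 57.5 uM) added 1 h before LPS (250 ng/mL) and ATP (1.25 mM) stimulation; lower signal means less secretion.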
HT1080NT lethal – kills 2HG-producing HT-1080-NT fibrosarcoma cells; HT-1080-NT fibrosarcoma viability, CellTiter-Glo ATP luminescence, 48 h; Potency, µM (top dose mostly 46.1 µM), for the others: top-dose activity, negative = less viability, most hits filed as cytotoxic; actives 1.6% (n = 360,000); AID 686970;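 further: NT is the 2HG producing partner of a matched IDH1 knockdown line; potency means the concentration at half of the fitted maximal effect; 0% = DMSO-treated cells and -100% = media-only wells without cells; nearly all actives have a fitted effect of over 55% in size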
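A 48-hour cytotoxicity screen used HT-1080-NT cells plated 2 hours before compound delivery. ATP-based CellTiter-Glo luminescence measured viability, normalized to DMSO and no-cell controls.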
DT40 TDP1 no CPT – qHTS for Inhibitors of human tyrosyl-DNA phosphodiesterase 1 (TDP1): qHTS in cells in absence of CPT; DT40 Tdp1-/- hTDP1 cells, no CPT, ATP luminescence, 48 h; Potency, µM (series often up to 46.2 µM), inactives show at the highest dose activity change, negative = growth inhibition, most hits filed as inhibitors; actives 15% (n = 420,000); AID 686978, 2013; further: potency means the concentration at half of the fitted maximal effect; nearly all actives have a fitted effect of over 55% in size
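Growth kinetics read by CellTiter-Glo luminescence after ≥48 hr at 37 °C. Cells: DT40 Tdp1-/- stably carrying human TDP1, 400 per well, compound exposure in the absence of CPT (DMSO vehicle).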
DT40 TDP1 CPT – DT40-hTDP1 cell growth loss with CPT; chicken DT40 Tdp1-/-;hTDP1 cells + 20 nM CPT, ATP luminescence, 48 h; Potency, µM (top dose mostly 46.2 µM), for the others: at the highest dose activity change, negative = growth inhibition, most hits filed as inhibitors; actives 12% (n = 420,000); AID 686979; further: potency means the concentration at half of the fitted maximal effect; nearly all actives have a fitted effect of over 55% in size
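Cell growth measured by CellTiter-Glo luminescence after a minimum 48 h, 37 C compound exposure with 20 nM CPT in Tdp1-knockout DT40 cells stably expressing hTDP1, seeded 400/well; qHTS titration format.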
HT1080 IDH1KD tx – HT-1080 IDH1 knockdown cell toxicity (counter line); HT-1080 IDH1 knockdown viability, ATP luminescence, 48 h; Potency, µM (titrated, usually from 46.1 µM), inactives show at the highest dose activity, negative = toxicity, most hits filed as cytotoxic; actives 2% (n = 360,000); AID 686971;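 further: potency means the concentration at half of the fitted maximal effect; 0% = DMSO wells and -100% = cell-free medium wells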
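% activity derives from luminescence (CellTiter-Glo), normalised to DMSO and no-cell wells. HT-1080-IDH1KD cells, 750/well, had 48 h compound exposure at 37 °C.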
Active calls of the source: *; ? = inconclusive; . = no result shown; [ ] = remark or other dose. Unless noted, the call rests on the fitted dose curve; in most records, active means well fitted curve in the direction sought with a large enough effect; inconclusive means small, poorly fitted or top-dose-only effect, or another doubt; inactive means no such curve, though single readings can be large; an effect the other way counts as inactive or inconclusive. Unless noted, on the % scale 0 is the no-effect control and ±100 the full control effect.

SMILES	IL1B secr inh	HT1080NT lethal	DT40 TDP1 no CPT	DT40 TDP1 CPT	HT1080 IDH1KD tx
Cc1nn(-c2ccccc2)nc1C(=O)Nc1ccc2[nH]ncc2c1	-13.6	-1.7%	20.6µM*	-26.0%	1.1%
CCOC(=O)Cn1nnnc1CN(Cc1ccc(OC)cc1)Cc1cc2cc(CC)ccc2[nH]c1=O	-89.2*	-28.6%	?	14.6µM*	-4.9%[9.24 µM]
CCOc1ccc2nc(-c3ccccc3)[nH]c2c1	-3.5	8.2µM*	20.6µM*	9.2µM*	9.2µM*
CC(=C\c1ccccc1)/C=C1/SC(=S)N(CC(=O)O)C1=O	.	.	-14.0%	4.0%	.
Cc1cc(C)c(NC(=O)CSc2ncc3c(n2)-c2cc(Cl)ccc2N(C)S3(=O)=O)c(C)c1	.	.	0.0461µM*	0.164µM*	.
O=C(Nc1cc(S(=O)(=O)N2CCCCC2)ccc1Cl)c1ccccc1NS(=O)(=O)c1ccc(F)cc1	-21.5	0.581µM*	2.59µM*	5.17µM*	?
O=C(NCC1CCCO1)c1ccc2c(c1)N(Cc1ccccc1)C(=O)CS2=O (centres undefined)	-7.7	-0.4%	?	14.6µM*	2.8%
CN(C)c1ccc(CNS(=O)(=O)c2ccc3c(c2)C(C)(C)C(=O)N3C)cc1	-9.4	0.0%	-20.0%	-3.6%	-3.3%
Cc1ccc(NC(=O)Cn2cnc3c2c(=O)n(C)c(=O)n3C)cc1C	.	.	-23.5%	-16.2%	.
O=C(OCc1c(-c2ccccc2)ncc2ccccc12)c1ccc(F)cc1	7.8	1.8%	16.4µM*	?	6.5%
CC(=O)c1ccccc1C(=O)N1CCC(CCC(=O)NCc2ccc(F)cc2)CC1	0.0	-1.0%	?	-22.5%	0.8%
CCc1ccc(S(=O)(=O)c2nnn3c2nc(NC2CCCC2)c2sccc23)cc1	.	.	?	23.1µM*	.
CCOC(=O)N1CCN(c2c(N3CCN(c4ccccc4F)CC3)c(=O)c2=O)CC1	2.0	0.2%	-13.4%	3.7%	0.0%
O=C(Oc1ccc(Br)cc1C(=S)N1CCOCC1)c1ccc([N+](=O)[O-])cc1[N+](=O)[O-]	-91.6*	?	?	20.6µM*	?
Cc1c(C(=O)N(C)c2ccccc2)oc2c1C(O)CC(C)(C)C2 (centres undefined)	-6.9	13.1%	?	?	15.2%
Brc1ccc(C2Nc3cccc4cccc(c34)N2)cc1	0.1	-13.0%	-25.2%	?	-15.9%
OCCOCCn1c(C(CO)Nc2nc(-c3ccccc3Br)cs2)nc2ccccc21 (centres undefined)	6.9	0.7%	-21.7%	?	0.7%
C=CCc1cc(C)ccc1OCCOCCN1CCN(C)CC1	9.1	-12.4%	?	?	2.7%
COc1cccc(CNc2nc3c(-c4cccc(C)c4)nnn3c3ccccc23)c1	.	.	?	-23.5%	.
CC1Cc2ccccc2N1C(=O)CN1CCN(S(=O)(=O)c2cccs2)CC1 (centres undefined)	0.0	10.4%	14.6µM*	?	-0.2%
COc1ccc(-c2csc(C(O)(c3ccccc3)C(F)(F)F)n2)cc1 (centres undefined)	27.8	?	?	?	?
N=c1c(C(=O)NCc2ccccc2)cc2c(=O)n3ccccc3nc2n1CCCN1CCOCC1	1.9	-3.7%	?	-2.9%	-13.5%
CCCCCC(=O)N(CN1C(=O)CCC1=O)c1ccccc1	17.5	-12.4%	-1.1%	2.2%	7.8%
COCCN1CCn2c(nc3cc(NC(=O)NC4CCCCC4)ccc32)C1	-24.1	-3.3%	16.4µM*	?	9.5%
CN(C(=O)c1ccccc1)C(=O)c1ccccc1	0.0	-1.0%	-3.4%	-20.3%	-9.9%
SMILES	IL1B secr inh	HT1080NT lethal	DT40 TDP1 no CPT	DT40 TDP1 CPT	HT1080 IDH1KD tx
CC(OC(=O)c1nsc(Cl)c1Cl)C(=O)NCCc1ccccc1 (centres undefined)	22.3	-1.4%	3.4%	0.3%	7.0%
COc1ccc(NC(=O)C2(c3ccc(NC(=O)c4ccc(OC(C)=O)cc4)cc3)CCCC2)cc1	-11.1	13.7%	-24.1%	-22.3%	-3.5%
COc1ccc(NC(=O)CCOc2ccccc2C)cc1S(=O)(=O)N1CCCCC1	-60.2*	-18.0%	18.4µM*	29.1µM*	-3.4%
COc1ccc(CNC(=O)Cn2nc(C)c3c(C)n(-c4ccc(C)cc4)nc3c2=O)cc1OC	-7.7	?	-8.8%	-25.9%	-6.1%
Cc1cccc(C)c1-n1nnnc1-c1nc2cc(Br)ccc2[nH]c1=O	-3.6	-1.3%	-28.6%	?	-0.5%
O=C(NCCc1ccc(F)cc1)c1cccc2c1C(=O)c1ccc(N3CCC(Cc4ccccc4)CC3)cc1S2(=O)=O	9.4	2.8%	?	?	-0.7%
O=C(Nc1cc(S(=O)(=O)N2CCOCC2)ccc1O)c1ccc(S(=O)(=O)N2CCCCC2)cc1	-5.4	12.8%	?	?	1.6%
CC(=O)c1ccc(N2CCN(C(=O)c3ccc(Cn4c(=O)[nH]c5ccccc5c4=O)cc3)CC2)cc1	.	.	16.4µM*	10.3µM*	.
COc1ccc(/C=C/c2nccc3ccccc23)cc1OC	.	.	14.1µM*	11.2µM*	.
O=C(c1ccoc1)N1CCC2(CCCN(Cc3ccc(F)c(F)c3)C2)C1 (centres undefined)	-14.1	-7.3%	-30.3%	?	-3.3%
COc1ccccc1N1CCN(CCCNC(=O)c2nnc(Cc3c(F)cccc3Cl)o2)CC1	.	.	?	-26.3%	.
Cc1ccc(-n2cc(CN3CCN(C(=O)c4ncn[nH]4)CC3)c(-c3ccc(F)cc3)n2)cc1	-59.4*	26.2%	23.1µM*	?	-3.8%
Cc1ccc(S(=O)(=O)CCSC(=N)N)cc1	-114.5*	?	16.4µM*	?	?
CCC1CN(C(=O)N2CCC(C(=O)Nc3ccccc3OC)CC2)c2ccccc2O1 (centres undefined)	34.2	1.3%	?	18.4µM*	-1.2%
COc1ccc(NC(=O)CC2C(=O)N(c3cccc(OC)c3)C(=O)N2CCc2cccs2)cc1 (centres undefined)	.	.	20.6µM*	?	.
COc1cnc(-c2ccccn2)nc1Oc1ccc(Cl)c2ccccc12	-9.9	-12.2%	1.16µM*	1.3µM*	-28.8%
CC(Cc1ccccc1)N1C(=O)c2cccc([N+](=O)[O-])c2C1=O (centres undefined)	-27.0	22.0%	6.8%	12.0%	21.0%
CC(C)(C)NC(=O)C(c1cccc2ccccc12)n1c(=O)c(-c2ccco2)nc2ccccc21 (centres undefined)	14.0	-11.8%	?	23.1µM*	-19.2%
Cc1ccc(Cn2nnc3sc4c(c3c2=O)CCC(C)C4)cc1 (centres undefined)	.	.	?	-27.7%	.
N#C/C(=C(/O)COc1ccccc1)c1nc2ccccc2s1	8.2	0.4%	?	-17.5%	7.5%
COc1ccccc1CCC(=O)Nc1ccc(OC)c(S(=O)(=O)N2CCCCC2)c1	5.9	-1.3%	-27.5%	?	-4.1%
